Source: PubChem
Hits are enriched below; roughly 11% of the tested compounds scored in any of these assays.
ALDH1A1 inh = qHTS Assay for Inhibitors of Aldehyde Dehydrogenase 1 (ALDH1A1). Purified ALDH1A1, NADH fluorescence, propionaldehyde substrate. Potency, µM (titrated, usually from 75.3 µM), usual class: inhibitors. 220,000 tested, 7.3% active
Target sequence (P00352 whole entry, looked up): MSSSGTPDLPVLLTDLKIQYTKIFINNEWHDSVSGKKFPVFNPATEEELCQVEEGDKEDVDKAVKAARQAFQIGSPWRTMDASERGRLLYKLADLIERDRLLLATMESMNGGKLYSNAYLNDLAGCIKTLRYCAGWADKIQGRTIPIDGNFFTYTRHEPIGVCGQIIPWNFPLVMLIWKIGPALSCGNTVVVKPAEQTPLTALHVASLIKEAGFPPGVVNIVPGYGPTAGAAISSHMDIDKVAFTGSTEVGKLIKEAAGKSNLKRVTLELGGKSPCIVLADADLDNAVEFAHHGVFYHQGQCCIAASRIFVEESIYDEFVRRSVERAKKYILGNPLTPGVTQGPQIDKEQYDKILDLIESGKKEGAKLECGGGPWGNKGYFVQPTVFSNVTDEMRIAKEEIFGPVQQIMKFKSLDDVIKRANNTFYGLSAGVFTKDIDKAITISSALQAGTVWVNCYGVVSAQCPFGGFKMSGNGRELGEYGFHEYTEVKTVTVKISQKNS
PNC inhibitor = High Content Assay for Compounds that inhibit the Assembly of the Perinucleolar Compartment; AID 2417, 2010; 140,000 tested, 3.1% active; activity change (PNC), negative = inhibition, % at 10 µM; PC3M PTB-GFP, PNC prevalence imaging, 16 h; hits give low values;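 active = readout at or below -70, meaning at least 70% loss of cells showing the perinucleolar compartment, a nuclear body marking cancer cells; inconclusive = readout between -30 and a set limit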
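Read-out is percentage of cells bearing a perinucleolar compartment, from automated 20x imaging of fixed, Hoechst-stained PC3M PTB-GFP cells. Cells were seeded 4 h, then exposed 16 h to compound (23 nl of library stock) in duplicate plates.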
HPGD inh = qHTS Assay for Inhibitors of HPGD (15-Hydroxyprostaglandin Dehydrogenase). purified HPGD, NADH fluorescence kinetic, PGE2 substrate. Potency, µM, most hits filed as inhibitors. 150,000 tested, 4.3% active. AID 894, 2007
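20 nM HPGD preincubated 15 min at room temperature with compound in 50 mM Tris-HCl pH 8, 0.01% Tween 20. Started with 1 mM NAD+ and 30 uM prostaglandin E2; NADH fluorescence (360/450 nm) read 5 times over 30-s intervals, last minus first.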
Numbers stand for hits; . = inactive; ? = inconclusive; / = no result given; [ ] = another dose, or the depositor's remark. Unless noted, calls come from the whole dose curve; as a rule, active = well fitted inhibition curve with a large enough effect (not every such curve was filed as active); inconclusive = small, poorly fitted or top-dose-only effect, or another doubt; inactive = no such curve, though single readings can be large or run the other way.

SMILES | ALDH1A1 inh | PNC inhibitor | HPGD inh
CCOC(=O)c1ccc(COc2nc3ccccc3nc2-c2ccccc2NC(C)=O)o1 | . | -115 | .
CC1(C)CC(=O)C(C(C2=C(O)CC(C)(C)CC2=O)c2cccc(O)c2)C(=O)C1 (stereo not given) | 14.1µM | . | .
CCOCCCNC(=O)/C(C#N)=C/c1ccc([N+](=O)[O-])o1 | 4µM | / | /
CC(=O)CCc1ccc(OC(=O)c2cccnc2)cc1 | . | -100.0 | .
Cc1cc(C(=O)NNC(=S)Nc2ccccc2)nn1C | . | / | /
O=C(Cc1coc2ccc3ccccc3c12)NCc1ccccc1 | . | . | .
COC(=O)Oc1ccccc1C(=O)O | . | / | ?
Cc1ccccc1OCc1nc2ccccc2c(=O)n1NC(=O)c1ccco1 | . | -100 | .
CCCCC/C=C\C/C=C\CCCCCCCC(=O)NCCCC(=O)O | . | / | .
C=CCSc1nc2ccccc2c(=O)n1Cc1ccco1 | .[13.5 µM] | / | .
OC(CCN1CCOCC1)(c1ccc(Cl)cc1)C1CCCCC1 (stereo not given) | 7.08µM | . | .
CCOC(=O)C1CCCN(CCC(=O)Nc2cccc(C)c2)C1 (stereo not given) | . | / | /
CCCCC/C=N\NC(=O)Cc1ccc([N+](=O)[O-])cc1 | . | -94.6 | .
COc1ccc(/C=C/C(=O)OCC(=O)NC(=O)NC(C)(C)C)cc1 | . | / | /
Cn1ncc(SCc2ccccc2)c(Cl)c1=O | . | / | /
CC(N=C1CC(C)(C)CC(=O)/C1=C(/O)CCCN1C(=O)c2ccccc2C1=O)C(=O)O (stereo not given) | . | / | /
CN(C)CCCNC(=O)CC(c1ccc(F)cc1)c1ccco1 (stereo not given) | . | ? | .
COC(=O)c1c(NC(=S)Nc2cc(OC)c(Cl)cc2OC)sc2c1CCCCC2 | 6.31µM | ? | ?
CCOC(=O)c1c(NC(=O)CSC2=NN3CCCC(=O)N=C3S2)sc2c1CCCCC2 | ? | . | .
O=C(CSC1=NS(=O)(=O)c2ccccc21)Nc1ccccc1 | 0.56µM | . | 16µM
O=C(Nc1ccccc1)Nc1ccccc1-n1ccnc1 | . | / | /
COc1ccc(NC(C)=O)c(C)c1 | . | / | /
O=C(CSc1nc2ncc(Br)cc2[nH]1)Nc1ccc2c(c1)OCO2 | 25µM | . | /
CC(=O)OC1CC2C(C)(C)C(=O)[C@@H]3OC3[C@@]2(C)C2CC[C@]3(C)C(=CC(=O)OC3c3ccoc3)[C@]12C (stereo not given in full) | . | / | .
O=C(CCCN1CCOCC1)c1ccc2c(c1)OCCO2 | ? | . | .
SMILES | ALDH1A1 inh | PNC inhibitor | HPGD inh
CC12CN(S(=O)(=O)c3ccccc3)CC(C)(CN(S(=O)(=O)c3ccccc3)C1)C2 | . | -113 | .
CO/N=C(\c1nonc1N)N1CCN(c2ccc(Cl)cc2[N+](=O)[O-])CC1 | . | . | .
CCOC(=O)C1=C(O)/C(=C/c2cccc(OC)c2O)N=C1C | . | / | /
O=C(Cn1nc(C(F)(F)F)cc1C1CC1)NCc1ccccc1F | . | . | .
Cc1ccc(C(=O)CCC(=O)O)cc1 | . | . | .
CC(=O)c1ccc(OCC(O)Cn2nnc3ccccc32)cc1 (stereo not given) | . | . | .
O=c1cnc2cnc(N3CCOCC3)nc2n1CCc1ccccc1 | . | / | /
O=C(O)c1ccc(N2CCCCS2(=O)=O)cc1 | . | / | /
O=C(O)[C@@H](O)[C@@H](O)[C@H](O)C(=O)CO | .[13.5 µM] | / | .
Cc1cccc(NC(c2ccc(C)s2)c2ccc3ccc(C)nc3c2O)n1 (stereo not given) | . | . | .
S=C(NCc1ccccn1)Nc1ccccc1Cl | . | . | .
COc1cc(=O)n2c(-c3ccccc3)csc2n1 | . | . | .
COc1cccc(CC(NC(C)=O)C(=O)NC2CCN(S(=O)(=O)c3ccc(C)cc3)CC2)c1OC (stereo not given) | . | / | /
COc1cccc(Nc2cc(C)nc3nc(C)nn23)c1 | . | . | .
Cc1nnc2sc(-c3ccncc3)nn12 | . | ? | .
Cc1ccccc1C(=O)Nc1cccc(C#N)c1 | . | . | .
Cc1ccc(Cl)cc1N1CCN(C(=O)C2CCN(c3nnc(-n4cccc4)s3)CC2)CC1 | . | ? | .
Cc1ccc(-n2[nH]c(C)c(C=Nc3ccc(S(=O)(=O)N4CCOCC4)cc3)c2=O)c(C)c1 | . | . | .
COc1cccc(Nc2ncc3nc(-c4cccs4)c(=O)n(-c4ccccc4)c3n2)c1 | . | / | /
CCC(C)(C)NC(=O)C(c1ccncc1)N(C(=O)c1sc(C)nc1C)c1ccc(C)cc1 (stereo not given) | . | / | /
O=C(c1cccc(F)c1)N1CCc2ccccc2C1 | 14µM | . | 5µM
COc1cc(/C=C/[N+](=O)[O-])ccc1OCc1cccc(C(=O)O)c1 | 28µM | / | /
O=C(O)C1C2C=CC(C2)C1C(=O)NCc1cccs1 (stereo not given) | . | / | /
O=C(Oc1ccc(N(Cc2cccs2)C2=NS(=O)(=O)c3ccccc32)cc1)c1ccccc1 | ? | . | .
Fc1ccccc1C1c2cccn2CCN1C(=S)Nc1ccc(Br)cc1 (stereo not given) | 14.1µM | / | /
SMILES | ALDH1A1 inh | PNC inhibitor | HPGD inh
COc1cccc(OC)c1C(=O)N1CCOCC1 | . | . | .
COc1ccc(C(=O)CSc2nnc(CN3CCCCC3)n2-c2ccc(Cl)cc2)cc1OC | . | . | .
CCOC(=O)c1c(/N=C/C2C(=O)CC(C)(C)CC2=O)sc2c1CCCC2 | 8.9µM | / | /
COC(=O)c1c(NC(=O)Nc2ccc(Cl)cc2)sc(C)c1C | . | . | .
COc1ccc(OC)c(C2C3CN(C(C)C)CC=C3C(C#N)=C(N)C2(C#N)C#N)c1 (stereo not given) | ? | . | ?
c1ccc(CSc2ncnc3c2cnn3-c2ccccc2)cc1 | ? | . | 25µM
CCN(CC)S(=O)(=O)c1cccc(NC(=O)/C=C/c2ccc([N+](=O)[O-])cc2)c1 | . | . | .
CCN(CC)C(=O)CC(c1ccc(F)cc1)c1ccco1 (stereo not given) | ? | ? | 20µM
CCc1nnc(NS(=O)(=O)c2ccc(NS(=O)(=O)c3ccc(NC(C)=O)cc3)cc2)s1 | . | ? | .
CCN(CC)S(=O)(=O)c1ccc(S(=O)(=O)N2CCCC2)cc1 | . | / | /
Cc1ccc(-c2ccc(=O)n(CC(=O)NCc3ccc(F)cc3)n2)cc1 | . | / | /
CC(=O)Nc1nc(Cn2nnc(-c3ccc4c(c3)OCO4)n2)nc(N(C)C)n1 | . | / | /
C=CCN1C(=O)/C(=c2\sc3nc(=O)c(Cc4ccccc4)nn3c2=O)c2ccccc21 | 3.5µM | / | /
Cc1cc(C)cc(NC(N)=S)c1 | . | . | /
CCOC(=O)C1=C(CBr)NC(=O)NC1C (stereo not given) | 14µM | / | /
CCN1CCCC1CNC(=O)c1ccc(Cc2nc3ccccc3[nH]2)cc1 (stereo not given) | . | / | .
O=C(COc1ccc(S(=O)(=O)NC2CCCCC2)cc1Cl)N1CCN(c2ccccc2)CC1 | . | . | .
CCCn1c(N)c(CC)c(=O)[nH]c1=O | . | / | /
